Measurements from the OligoGym collection.

These sequences were tested against CD86 (assay: pooled miR-30 sensor sort-seq; sequence = guide strand). Settings: shRNA.
Note: reference of the scale not given here.

| Sequence | sensor-assay potency score (higher = more potent) |
| --- | --- |
| ATTATCTTGAGATTTCTGCATA | -0.445 |
| TTGTGAAGTCTCAGGGTCCAAC | -1.21 |
| TCATATTGCTCGTAACATCAGG | -0.912 |
| TAAGCTTGAATCTTCAGAGGAG | 0.681 |
| TATTGCTCGTAACATCAGGGAA | -0.935 |
| TAACCGTGTATAGATGAGCAGG | -0.921 |
| AACACTGTCAAATTTCTCTTTG | -0.375 |
| TACTATTTCAGGTTGACTGAAG | -0.445 |
| TGATACATTGATACAAGCCCTT | -0.31 |
| TTTTCTCTTTTCTTGGTCTGTT | -0.104 |
| TAGCAAGCACTGACAGTTCAGA | -0.996 |
| TATACTTGGAATGAACACTGTC | 1.09 |

What follows are sequences tested against CD8B in the same assay as above. Settings: shRNA.

| Sequence | sensor-assay potency score (higher = more potent) |
| --- | --- |
| TATTGCTGTAGTATCCATGCAG | 0.681 |
| TAACCGGCACACTCTCTTCTTG | -0.762 |
| AAACACAGCTATCTTCTCCTGT | 0.733 |
| TTATTTGTACAACTAAGACATT | -1.21 |
| AACACAGCTATCTTCTCCTGTT | -0.341 |
| TGTACAACTAAGACATTTGTAT | 0.113 |
| TAATCTTAGTTGTTTCATGAAA | -1.22 |
| TACTGAGGGAGATTTTAGCCTC | -0.613 |
| TATTTGTACAACTAAGACATTT | -1.4 |
| TACATTTGGTTCCACAAGGGGG | -0.791 |
| TTCTCCAGTGGATGTAATCTTA | -0.513 |
| TTGGTTTGCACCTTTATGTATG | -1.15 |
| TTGAGGGTGGACTTCTTGGTGG | -0.918 |
| TTTTTCCACATCGTGCTCGTTA | -0.473 |
| TTTAGCCTCGCAGGACAGCATC | -1.65 |
| TATGTATGCAGGGGTCTGCTGG | -1.19 |
| TTGCATCCCGAAACACAGCTAT | -0.634 |
| TATCTTCTCCTGTTCCACCTCT | 0.0744 |
| AAGGAAATCAACCACACTCAGC | -1.28 |

The sequences below were run against CDC23 in the same assay as above. Settings: shRNA.

| Sequence | sensor-assay potency score (higher = more potent) |
| --- | --- |
| TTTATTAAAACAGACCAGCTTG | -0.155 |
| TTTGTGCACAAGTTGAAGCTTC | -0.382 |
| TAGTTGATTGAGTTTCTCGTAA | -0.361 |
| TAAATGCACAACACTTTTGTGC | -0.535 |
| TTGAGTGGAGAAACTCTGCGTG | 0.52 |
| TATAATCCTATCTCCTTGCTTG | 0.291 |
| TATATTTGATGTAACACTGGGC | 0.351 |
| TAAGAATCAAACATCATTCTGG | 0.585 |
| TATAGCTAACAATATAGCCATC | -1.75 |
